Compound activity (PubChem)
Shown is part of a subset that was picked to be rich in hits.
ERK EGF block = EGF-driven ERK pathway inhibition; HEK293-V1b, EGF-stimulated phospho-ERK AlphaScreen; Potency, µM (series often up to 11.5 µM), without a hit: at the top dose activity change, negative = inhibition, hits mostly inhibitors; actives 0.41% (n = 130,000);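 also: potency is read from the fitted curve at half-maximal effect; plate controls were stimulated vehicle wells for no effect and unstimulated vehicle basal for full effect; nearly all actives have a fitted effect of over 55% in size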
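HEK293 cells stably expressing V1b receptor, serum-reduced (1% FBS) overnight, pretreated 30 min with compound, then stimulated 5 min with 25 nM EGF; phospho-ERK detected by AlphaScreen SureFire. AC50 from Hill fits, normalized to DMSO and EGF.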
pERK EGF inh = confirmation of ERK pathway inhibitors under EGF stimulation; Potency, µM (doses to about 57.5 µM), without a hit: at the highest dose activity change, negative = inhibition, hits mostly inhibitors; actives 60% (n = 60); shares compounds with ERK EGF block; AID 1725; HEK293 EGF-stimulated ERK phosphorylation, AlphaScreen
c-Raf inh = c-Raf inhibition, ERK pathway follow-up. shares compounds with ERK EGF block. c-Raf kinase inhibition, homogeneous biochemical assay. activity change, negative = inhibition, % at 76.9 µM. 70 tested, under 10 active. AID 1728
Target sequence (P04049 whole entry, looked up): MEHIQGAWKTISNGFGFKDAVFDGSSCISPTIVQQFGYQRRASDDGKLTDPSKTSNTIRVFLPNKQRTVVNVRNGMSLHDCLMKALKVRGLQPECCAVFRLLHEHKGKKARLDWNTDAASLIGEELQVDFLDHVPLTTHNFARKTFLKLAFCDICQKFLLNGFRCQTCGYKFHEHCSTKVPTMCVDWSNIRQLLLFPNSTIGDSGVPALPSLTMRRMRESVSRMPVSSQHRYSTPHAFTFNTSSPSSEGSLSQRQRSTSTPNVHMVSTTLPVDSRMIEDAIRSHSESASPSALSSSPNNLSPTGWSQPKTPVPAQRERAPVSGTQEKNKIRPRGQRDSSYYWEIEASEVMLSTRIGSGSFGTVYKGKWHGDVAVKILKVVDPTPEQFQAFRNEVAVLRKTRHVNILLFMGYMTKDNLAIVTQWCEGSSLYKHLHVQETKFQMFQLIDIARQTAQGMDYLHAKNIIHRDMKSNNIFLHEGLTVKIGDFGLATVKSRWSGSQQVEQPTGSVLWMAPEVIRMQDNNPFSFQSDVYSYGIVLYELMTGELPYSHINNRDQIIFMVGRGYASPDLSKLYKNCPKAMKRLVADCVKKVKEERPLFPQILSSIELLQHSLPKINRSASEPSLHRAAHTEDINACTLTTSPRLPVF
MEK inh = MEK1 (human) kinase inhibition; shares compounds with ERK EGF block; Potency, µM (highest dose often 76.9 µM), for inactives: at the highest dose activity change, negative = inhibition, hits mostly inhibitors; homogeneous MEK kinase activity assay, ERK pathway; AID 1732; 70 tested, under 10 active
* marks the source's active call; other numbers are inactive results; [ ] = remark or other dose. Calls follow the shape of the dose curve; as a rule, active = well fitted curve in the direction sought with a large enough effect; inconclusive = small, poorly fitted or top-dose-only effect, or another doubt; inactive = no such curve, though single readings can be large; an effect the other way counts as inactive or inconclusive.

How did N#CCCCS(=O)(=O)c1nnnn1-c1ccc(F)cc1Br do in these assays?
ERK EGF block: -17%

Results for Cc1ccccc1NC(=O)c1cc([N+](=O)[O-])ccc1NCCN1C(=O)CCC1=O ?
ERK EGF block: -4%

Results for O=C(NCCc1c[nH]c2ccccc12)/C(=C/c1cccnc1)NC(=O)c1cccs1 ?
ERK EGF block: 3%

How did COc1ccc(-c2n(CC(=O)OC3CC(C)CCC3C(C)C)c3ccccc3[n+]2C)cc1 (stereo not given) do in these assays?
ERK EGF block: 1.8µM*; pERK EGF inh: -13%; c-Raf inh: -12; MEK inh: -7%

What do the screens show for `CCCCC/C=C\C/C=C\C[C@H](O)/C=C/C=C\CCCC(=O)O`?
ERK EGF block: 3%

Results for CC(C)C[C@@H](CC(=O)N[C@@H](CCC(=O)O)CC(=O)O)NC(=O)[C@@H]1CNCC[C@H]1NC(=O)C[C@H](CCCN)NC(=O)C[C@H](Cc1ccccc1)NC(=O)[C@@H]1CNCC[C@H]1N ?
ERK EGF block: 0%

Results for CC1Nc2ccccc2C(=O)N1NC(=O)c1ccc(Br)cc1 (stereo not given) ?
ERK EGF block: -4%

Results for CC[C@@]1(O)CC2CN(CCc3c([nH]c4ccccc34)[C@](C(=O)OC)(c3cc4c(cc3OC)N(C)C3[C@@](O)(C(=O)OC)C(OC(C)=O)[C@]5(CC)C=CCN6CC[C@@]43C65)C2)C1 (stereo not given in full) ?
ERK EGF block: -1%

What do the screens show for `Cc1ccc2nc(C3CCCN3Cc3nc(CCC(C)C)no3)[nH]c2c1` (stereo not given)?
ERK EGF block: -17%[57.5 µM]

Results for Cc1cccc(CNc2ncnc3ccc(-c4cccc(NS(C)(=O)=O)c4)cc23)c1 ?
ERK EGF block: 6.3µM*; pERK EGF inh: 11µM*; c-Raf inh: inconclusive; MEK inh: 1%

How did Cc1cccc(CNc2ncncc2-c2ccccc2C(F)(F)F)c1 do in these assays?
ERK EGF block: 12%

How did Nc1nn(-c2ccccc2)c(N)c1N=Nc1ccc2c(c1)OCO2 do in these assays?
ERK EGF block: 0%

What do the screens show for `Cc1ccc(NC2=C/C(=N\S(=O)(=O)c3cccs3)c3ccccc3C2=O)c(C)c1`?
ERK EGF block: 13µM*

Results for Cc1c(Cl)cccc1NC(=S)N=Nc1c(O)n(CN2CCOCC2)c2ccccc12 ?
ERK EGF block: 5%

Results for C=C[C@@H]1CN2CC[C@@H]1C[C@H]2[C@H](O)c1ccnc2ccc(OC)cc12 ?
ERK EGF block: 2%

How did O=C(NCc1ccccc1Cl)C1CCN(c2cnccn2)CC1 do in these assays?
ERK EGF block: 7%

How did CN=c1scc(-c2ccccc2F)n1/N=C/c1ccc[nH]1 do in these assays?
ERK EGF block: -3%

What do the screens show for `O=CN1CCc2c([nH]c3ccccc23)C1c1cccc2cccnc12` (stereo not given)?
ERK EGF block: 6%

What do the screens show for `COc1ccc(-c2[nH]ncc2C=O)cc1`?
ERK EGF block: 4%

How did CCN=C1S/C(=C\c2ccc(N3CCOCC3)cc2C)C(=O)N1CC do in these assays?
ERK EGF block: 5%

Results for O=C(O)/C=C\c1ccc(Cn2ccnc2)cc1 ?
ERK EGF block: 8%[25.7 µM]

Results for Cc1ccc(C(=O)OCC(=O)c2c[nH]c3ccccc23)cc1 ?
ERK EGF block: 5%

What do the screens show for `COc1cc(/C=C2/C(=O)NN(c3cccc(C)c3)C2=O)cc([N+](=O)[O-])c1O`?
ERK EGF block: -4%

Results for CC1(C)Oc2ccc3ccc(=O)oc3c2CC1=O ?
ERK EGF block: 8%

How did O=S(=O)(NC1c2cccc3cccc(c23)C1N1CCNCC1)c1ccc(Cl)cc1 (stereo not given) do in these assays?
ERK EGF block: 1%

What do the screens show for `Cn1c(=O)cc2c3c(c(N4CCCCC4)ccc31)C(=O)c1ccccc1-2`?
ERK EGF block: 22µM*

What do the screens show for `Nc1ccc(N=Nc2ccccc2)c(N)n1`?
ERK EGF block: 3%[57.5 µM]

How did COc1ccc(Nc2ncnc3c2cnn3-c2cccc(C)c2)cc1OC do in these assays?
ERK EGF block: -9%[57.5 µM]

How did Cc1ccc(C)n1-c1ccccc1N1CCCCC1 do in these assays?
ERK EGF block: -2%

How did C=CC1=C(C(=O)O)N2C(=O)C(NC(=O)/C(=N\O)c3csc(N)n3)C2SC1 (stereo not given) do in these assays?
ERK EGF block: 7%

Results for CC(C)(C)OC(=O)NCCCC1=CC2=CC(=O)C(C)(OC(=O)c3cccs3)C(=O)C2=CO1 (stereo not given) ?
ERK EGF block: -1%

How did Cc1cc([N+](=O)[O-])nn1CC(=O)Nc1cccc2nonc12 do in these assays?
ERK EGF block: 0%

How did CO/N=C1\CN(c2nc3c(cc2F)c(=O)c(C(=O)O)cn3C2CC2)CC1CN (stereo not given) do in these assays?
ERK EGF block: -1%

What do the screens show for `CC(=O)NCC(=O)N[C@H](CCC(=O)O)C(=O)O`?
ERK EGF block: 0%

How did Cc1cc(-c2ccccc2)n(-c2cc(N/N=C/c3ccccc3O)ncn2)n1 do in these assays?
ERK EGF block: 10µM*; pERK EGF inh: inconclusive; c-Raf inh: -7; MEK inh: -18%

Results for Cc1ccc2nc(=O)c(NNc3ccccc3)cnc2c1 ?
ERK EGF block: 14µM*; c-Raf inh: -16; MEK inh: 4%

Results for COc1ccc2c(c1)O[C@@H](c1cccc(C(F)(F)F)c1)[C@H](OC(=O)NS(=O)(=O)c1ccc(C)cc1)C2=O ?
ERK EGF block: -11%

Results for O=C1c2ccccc2-c2cccc(C(=O)N3CCCCC3)c21 ?
ERK EGF block: -3%[57.5 µM]

Results for Cc1cccc(Nc2ncnc3nc[nH]c23)c1 ?
ERK EGF block: 28µM*

How did Cc1ccc2c(CN3CCOCC3)cc(=O)oc2c1 do in these assays?
ERK EGF block: -1%[57.5 µM]

Results for COc1ccc(C(=O)/C=C/c2ccc(O)cc2)cc1 ?
ERK EGF block: -3%[57.5 µM]

How did O=C(O)c1cccc2c(-c3ccccc3)c(-c3ccccc3)[nH]c12 do in these assays?
ERK EGF block: 8%[57.5 µM]

Results for CC(C)c1c(O)ccc2c1CCC1[C@@](C)(C=O)CCC[C@@]21C (stereo not given in full) ?
ERK EGF block: 19%

How did COc1ccc(C(=O)OC(COc2ccccc2)Cn2ccnc2)cc1 (stereo not given) do in these assays?
ERK EGF block: 7.1µM*; pERK EGF inh: 14µM*; c-Raf inh: -8; MEK inh: -15%

Results for Cc1c(NC2=CC(=O)CC(C)(C)C2)ccc([N+](=O)[O-])c1C ?
ERK EGF block: -4%

Results for O=C(/C=C/c1ccco1)Nc1nc(-c2ccccn2)cs1 ?
ERK EGF block: 1%

Results for O=C(NCCC1CC1(Cl)Cl)Nc1ccccc1 (stereo not given) ?
ERK EGF block: 2%[57.5 µM]

How did CCN(CC)c1ncnc2scc(C3COc4ccccc4O3)c12 (stereo not given) do in these assays?
ERK EGF block: 0%
